Where a name gives a salt, the structure may show the parent alone. ± gives the standard deviation of the averaged measurements.
What was measured:
Assay in all cases: cell viability (% of vehicle); higher = less cytotoxic
HCI01 [1] = cells of a triple-negative basal-like breast cancer xenograft; conditions: 1 µM; 72 h
UCD52 [2] = cells of a triple-negative basal-like breast cancer xenograft; conditions: 1 µM; 72 h
WHIM2 [3] = cells of a triple-negative basal-like breast cancer xenograft; conditions: 1 µM; 72 h
WHIM30 [4] = cells of a triple-negative basal-like breast cancer xenograft; conditions: 1 µM; 72 h
HCI01 [5] = conditions: 10 µM; 72 h
HCI03 = cells of an ER-positive luminal breast cancer xenograft; conditions: 10 µM; 72 h
HCI09 = cells of a triple-negative luminal androgen receptor type breast cancer xenograft; conditions: 10 µM; 72 h
HCI11 = cells of an ER-positive luminal breast cancer xenograft; conditions: 10 µM; 72 h
HCI13 = cells of an ER-positive luminal breast cancer xenograft; conditions: 10 µM; 72 h
HCI16 = cells of a triple-negative basal-like breast cancer xenograft; conditions: 10 µM; 72 h
UCD52 [6] = conditions: 10 µM; 72 h
WHIM2 [7] = conditions: 10 µM; 72 h
WHIM30 [8] = conditions: 10 µM; 72 h

Row | Structure (SMILES) | cell viability (HCI01 [1]) | cell viability (UCD52 [2]) | cell viability (WHIM2 [3]) | cell viability (WHIM30 [4]) | cell viability (HCI01 [5]) | cell viability (HCI03) | cell viability (HCI09) | cell viability (HCI11) | cell viability (HCI13) | cell viability (HCI16) | cell viability (UCD52 [6]) | cell viability (WHIM2 [7]) | cell viability (WHIM30 [8])
1 | CNCCC(Oc1ccc(C(F)(F)F)cc1)c1ccccc1.Cl (stereo unspecified) [Fluoxetine HCl] | 91.1 | 75.6 | 99.1 | 84.1 | 98.1 ± 5 | 98.4 | 84.6 ± 29 | 75.2 | 104 ± 12 | 58.6 | 47.8 ± 1.9 | 44.9 ± 6 | 65.9 ± 10
2 | Cl.Cl.O=C1c2c(O)ccc(O)c2C(=O)c2c(NCCNCCO)ccc(NCCNCCO)c21 [Mitoxantrone HCl] | 105 | 36.2 | 27.3 | 37.2 | 55.3 ± 38 | 111 | 25.9 ± 0.83 | 55.7 | 73.4 ± 11 | 117 | 27.5 ± 0.38 | 41.3 ± 18 | 65.4 ± 12
3 | COc1cc(Nc2ncc(F)c(Nc3ccc4c(n3)N(COP(=O)(O)O)C(=O)C(C)(C)O4)n2)cc(OC)c1OC [Fostamatinib (R788)] | 116 | 92.3 | 79 | 112 | 88.3 ± 8.6 | 102 | 87.2 ± 7 | 61 | 74.5 ± 1 | 65 | 55.7 ± 3.7 | 58.1 ± 4.2 | 86.6 ± 6.6
4 | CNC(=O)c1cc(Oc2ccc(NC(=O)Nc3ccc(Cl)c(C(F)(F)F)c3)c(F)c2)ccn1 [Regorafenib] | 103 | 80.7 | 99.6 | 89.9 | 22.5 ± 4.2 | 48 | 13.2 ± 3.8 | 43.5 | 83.1 ± 5.7 | 39.7 | 117 ± 4.5 | 30.6 ± 7.5 | 44.9 ± 1.4
5 | CN(C)c1ccc(O)c2c1CC1CC3C(N(C)C)C(=O)C(C(N)=O)=C(O)C3(O)C(=O)C1=C2O.Cl (stereo unspecified) [Minocycline HCl] | 103 | 100 | 91.2 | 102 | 68.2 ± 8.5 | 59.2 | 55.8 ± 58 | 52.6 | 78.7 ± 12 | 96.5 | 70.7 ± 4.3 | 82.8 ± 14 | 81.8 ± 11
6 | Nc1c(CC(=O)[O-])cccc1C(=O)c1ccccc1.O.[Na+] [Amfenac Sodium Monohydrate] | 97.6 | 93 | 115 | 99.5 | 56.6 ± 53 | 102 | 92.4 ± 14 | 92.6 | 114 ± 16 | 104 | 62.1 ± 8.9 | 82.7 ± 3.5 | 90.11 ± 0.73
7 | Clc1ccc(C(Cn2ccnc2)OCc2c(Cl)cccc2Cl)c(Cl)c1.O=[N+]([O-])O (stereo unspecified) [Isoconazole nitrate] | 123 | 112 | 126 | 105 | 57.9 ± 28 | 119 | 25.8 ± 3.4 | 101 | 54.2 ± 8.2 | 140 | 44.1 ± 5.8 | 52.1 ± 6.9 | 100 ± 2.2
8 | Cl.Nc1ccn(C2OC(CO)C(O)C2O)c(=O)n1 (stereo unspecified) [Cytarabine hydrochloride] | 71.5 | 114 | 86.3 | 90.1 | 75.2 ± 11 | 105 | 122 ± 36 | 147 | 61.5 ± 3.5 | 73.9 | 105 ± 5.7 | 58 ± 8.3 | 81.1 ± 11
9 | Clc1ccc(C(Cn2ccnc2)OCc2ccc(Sc3ccccc3)cc2)c(Cl)c1.O=[N+]([O-])O (stereo unspecified) [Fenticonazole Nitrate] | 89.6 | 92.5 | 107 | 91.5 | 40.8 ± 0.92 | 96.9 | 19.2 ± 2.4 | 74.8 | 44.74 ± 0.32 | 105 | 59.12 ± 0.32 | 40.7 ± 11 | 91.8 ± 8.3
10 | COC(=O)C1=C(C)NC(C)=C(C(=O)OCCN(C)Cc2ccccc2)C1c1cccc([N+](=O)[O-])c1.Cl (stereo unspecified) [Nicardipine HCl] | 108 | 94.4 | 93.5 | 100 | 66 ± 2.2 | 99.9 | 35.5 ± 4.3 | 65.4 | 55.4 ± 8.6 | 126 | 55.37 ± 0.27 | 48.8 ± 8.4 | 80 ± 5.5
11 | CC1CC(=O)NN=C1c1ccc(NN=C(C#N)C#N)cc1 (stereo unspecified) [Levosimendan] | 89.2 | 95.2 | 114 | 96.7 | 50.6 ± 31 | 183 | 51.9 ± 30 | 139 | 145 ± 28 | 82.2 | 51.1 ± 2.5 | 47.8 ± 9.7 | 86.7 ± 2.7
12 | O=C(NN=Cc1ccc([N+](=O)[O-])o1)c1ccc(O)cc1 [Nifuroxazide] | 78.8 | 91.1 | 95.3 | 77.5 | 63.5 ± 47 | 128 | 37 ± 17 | 82 | 62.8 ± 15 | 91.7 | 62.2 ± 28 | 94.9 ± 15 | 79.2 ± 5.8
13 | CC(C)CC(NC(=O)CNC(=O)c1cc(Cl)ccc1Cl)B(O)O (stereo unspecified) | 51.7 | 24.9 | 130 | 23.1 | 53.4 ± 8.3 | 116 | 14.9 ± 0.73 | 174 | 33.1 ± 5.4 | 84.6 | 58.8 ± 3.8 | 34.22 ± 0.066 | 80.3 ± 24
14 | CCc1c(Cl)c(O)c(Cl)c(O)c1C(=O)OC1C(C)OC(OCC2=CC=CCC(O)C(C)=CC(CC)C(OC3OC(C)(C)C(OC(=O)C(C)C)C(O)C3O)C(C)=CC(C)=CCC(C(C)O)OC2=O)C(OC)C1O (stereo unspecified) [Fidaxomicin] | 99.3 | 110 | 122 | 102 | 39.9 ± 12 | 65.5 | 28.6 ± 7.5 | 72.7 | 46.3 ± 0.086 | 56.3 | 44.6 ± 6.6 | 40.7 ± 8.9 | 29.3 ± 0.66
15 | CCOc1cc2ncc(C#N)c(Nc3ccc(OCc4ccccn4)c(Cl)c3)c2cc1NC(=O)C=CCN(C)C [Neratinib (HKI-272)] | 78.4 | 43.9 | 36.4 | 68.9 | 30.1 ± 7.1 | 38.1 | 27.8 ± 11 | 21.3 | 37.6 ± 1.3 | 38.7 | 23.2 ± 2.3 | 49.8 ± 12 | 96.1 ± 1.7
16 | CC(C)(C)NC(=O)C1CC2CCCCC2CN1CC(O)C(Cc1ccccc1)NC(=O)C(CC(N)=O)NC(=O)c1ccc2ccccc2n1.CS(=O)(=O)O (stereo unspecified) [Saquinavir mesylate] | 96.9 | 89.5 | 105 | 99.4 | 101 ± 20 | 104 | 57.7 ± 51 | 95.3 | 38.63 ± 0.17 | 63.8 | 50.4 ± 0.71 | 36.3 ± 2.6 | 103 ± 3.5
17 | COc1nc2ccc(Br)cc2cc1[C@@H](c1ccccc1)[C@@](O)(CCN(C)C)c1cccc2ccccc12 [Bedaquiline fumarate] | 90.7 | 108 | 97.8 | 99.8 | 79.1 ± 18 | 75.7 | 64.5 ± 22 | 80.3 | 116.1 ± 1.1 | 87 | 42.6 ± 0.72 | 48.7 ± 2.1 | 70 ± 2.9
18 | Cc1c(Cl)cccc1Nc1ccccc1C(=O)O [Tolfenamic Acid] | 95.9 | 102 | 106 | 92.6 | 100 ± 30 | 118 | 80.6 ± 9.7 | 91.9 | 71.1 ± 33 | 103 | 70.7 ± 3.2 | 41.7 ± 14 | 77.7 ± 3.3
19 | C=C1C(=CC=C2CCCC3(C)C2CCC3C(C)CCCC(C)C)CC(O)CC1O (stereo unspecified) [Alfacalcidol] | 72.3 | 59 | 51.8 | 91.3 | 31.7 ± 13 | 124 | 29.8 ± 8.2 | 70.1 | 52.6 ± 8.1 | 106 | 68.1 ± 0.89 | 49.9 ± 8.4 | 97.46 ± 0.87
20 | Cl.OC(c1cc(C(F)(F)F)nc2c(C(F)(F)F)cccc12)C1CCCCN1 (stereo unspecified) [Mefloquine hydrochloride] | 97.5 | 66 | 103 | 74 | 31.9 ± 1.3 | 40.5 | 23.9 ± 5.5 | 51.4 | 44.6 ± 6.4 | 30 | 30.3 ± 5.2 | 37.7 ± 2 | 49 ± 2.9
21 | CCOc1cc2ncc(C#N)c(Nc3ccc(F)c(Cl)c3)c2cc1NC(=O)C=CCN(C)C [Pelitinib (EKB-569)] | 98.5 | 27 | 31.4 | 46.1 | 30.5 ± 8.4 | 60.7 | 21.7 ± 4.1 | 37.7 | 34.2 ± 0.47 | 37.9 | 32.5 ± 1.5 | 31.1 ± 17 | 57.6 ± 12
22 | CC(C)N=c1cc2n(-c3ccc(Cl)cc3)c3ccccc3nc-2cc1Nc1ccc(Cl)cc1 [Clofazimine] | 88.1 | 84.9 | 90.3 | 80.2 | 54.8 ± 28 | 83.9 | 38.8 ± 13 | 88.8 | 43.6 ± 9.1 | 77.6 | 44.2 ± 1.7 | 53.1 ± 15 | 68.8 ± 6.1
23 | CC1=CC(=O)c2ccccc2C1=O [Menadione] | 98.6 | 94.2 | 105 | 98.2 | 61.6 ± 55 | 51.9 | 31.3 ± 7.9 | 30.5 | 57.3 ± 4.9 | 57.6 | 30.5 ± 2.1 | 44.1 ± 10 | 138 ± 14
24 | COC(=O)c1ccc2c(c1)NC(=O)C2=C(Nc1ccc(N(C)C(=O)CN2CCN(C)CC2)cc1)c1ccccc1 [Nintedanib (BIBF 1120)] | 83.1 | 46 | 46.6 | 51.2 | 70.5 ± 19 | 63.6 | 51.4 ± 46 | 59 | 71.2 ± 12 | 85.5 | 34.9 ± 2.4 | 65.2 ± 15 | 47 ± 11
25 | C#Cc1cccc(Nc2ncnc3cc(OCCOC)c(OCCOC)cc23)c1.Cl [Erlotinib Hydrochloride] | 63.1 | 68.3 | 50.1 | 80.5 | 75.1 ± 35 | 50 | 59 ± 12 | 104 | 69.8 ± 5.8 | 100 | 52.4 ± 1.8 | 48 ± 8.3 | 84.5 ± 5.2
26 | CCOC(=O)C1=C(COCCN)NC(C)=C(C(=O)OC)C1c1ccccc1Cl (stereo unspecified) [Amlodipine] | 103 | 93.7 | 101 | 90.2 | 70.6 ± 31 | 86.4 | 50.5 ± 42 | 100 | 32.2 ± 4.1 | 69.9 | 27.6 ± 4 | 31.9 ± 10 | 73.4 ± 12
27 | COC(=O)NC(C(=O)N1CCCC1c1ncc(-c2ccc(-c3ccc(-c4cnc(C5CCCN5C(=O)C(NC(=O)OC)C(C)C)[nH]4)cc3)cc2)[nH]1)C(C)C (stereo unspecified) | 85.1 | 82.6 | 93.7 | 82.8 | 79.8 ± 2.9 | 99.6 | 42.7 ± 35 | 72.6 | 131 ± 110 | 87.2 | 62.3 ± 1.2 | 58.8 ± 6.8 | 102 ± 11
